Assay results taken from PubChem BioAssay AID1159580 (chemical genetic matrix, 2015).
“And” between values parts separate entries of the source, which are not always exact repeats. Identical values can stand only once. Hit rate of the full screen: of about 5,500 compounds, about 2,000 (36%) were called active. Inconclusive results (about 18%) are left out. Rule as the data show it: active = normalized growth mostly below about 0.91 (no sharp cut-off); inconclusive = no clear call, values can overlap the other calls; inactive = mostly above about 0.92. The list shows a part of the results.

Assay: chemical genetic growth profiling, strain panel (AID 1159580);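 also: tested at 20 µM; growth read once vehicle control cultures reached saturation at 30 °C; 1 = growth at the plate median or of vehicle wells; lower values mean less growth of the strain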
Conditions: S. cerevisiae deletion strains, growth OD

Measured: normalized growth

O=[N+]([O-])c1cc(O)c(O)c([N+](=O)[O-])c1
inactive: locus YAL021C, strain ccr4, stronger effect = lower value 1.01 | locus YAL026C, strain drs2, stronger effect = lower value 1.01 | locus YAL030W, strain snc1, stronger effect = lower value 1.02 | locus YAL040C, strain CLN3, stronger effect = lower value 0.986 | locus YBL061C, strain skt5, stronger effect = lower value 1.01 | locus YBR009C, strain hhf1, stronger effect = lower value 1.07 | locus YBR021W, strain FUR4, stronger effect = lower value 0.953 | locus YBR023C, strain chs3, stronger effect = lower value 1.03 | locus YBR171W, strain sec66, stronger effect = lower value 1.01 | locus YBR229C, strain ROT2, stronger effect = lower value 1.01 | locus YBR231C, strain swc5, stronger effect = lower value 0.983 | locus YBR279W, strain paf1, stronger effect = lower value 1.03 | locus YCL011C, strain gbp2, stronger effect = lower value 1.03 | locus YCL016C, strain dcc1, stronger effect = lower value 1.05 | locus YCL029C, strain bik1, stronger effect = lower value 0.984 | locus YCL061C, strain MRC1 (second series), stronger effect = lower value 0.993 | locus YCL061C, strain MRC1, stronger effect = lower value 1.03 | locus YCL069W, strain vba3, stronger effect = lower value 1.01 | locus YCR088W, strain abp1, stronger effect = lower value 1 | locus YDL005C, strain med2, stronger effect = lower value 1.02 | locus YDL035C, strain GPR1, stronger effect = lower value 1 | locus YDL040C, strain nat1, stronger effect = lower value 1.02 | locus YDL074C, strain BRE1, stronger effect = lower value 1.01 | locus YDL101C, strain DUN1, stronger effect = lower value 1.01 | locus YDL185W, strain tfp1, stronger effect = lower value 0.967 | locus YDL192W, strain arf1, stronger effect = lower value 0.988 | locus YDR001C, strain nth1, stronger effect = lower value 0.998 | locus YDR069C, strain doa4, stronger effect = lower value 0.996 | locus YDR101C, strain arx1, stronger effect = lower value 0.997 | locus YDR137W, strain rgp1, stronger effect = lower value 0.982 | locus YDR150W, strain NUM1, stronger effect = lower value 1.01 | locus YDR159W, strain sac3, stronger effect = lower value 0.957 | locus YDR162C, strain NBP2, stronger effect = lower value 0.999 | locus YDR195W, strain ref2 0.992 | locus YDR297W, strain sur2, stronger effect = lower value 1.01 | locus YDR318W, strain mcm21, stronger effect = lower value 0.987 | locus YDR334W, strain swr1, stronger effect = lower value 1.01 | locus YDR335W, strain msn5, stronger effect = lower value 1.01 | locus YDR363W, strain ESC2, stronger effect = lower value 1.06 | locus YDR388W, stronger effect = lower value 0.978 | locus YDR392W, strain spt3, stronger effect = lower value 1.08 | locus YDR502C, strain sam2, stronger effect = lower value 1 | locus YEL003W, strain gim4, stronger effect = lower value 1.02 | locus YEL037C, strain rad23, stronger effect = lower value 1.01 | locus YEL061C, strain CIN8 (second series), stronger effect = lower value 1 | locus YEL061C, strain CIN8, stronger effect = lower value 1 | locus YER002W, strain NOP16, stronger effect = lower value 0.996 | locus YER015W, strain faa2, stronger effect = lower value 1.01 | locus YER016W, strain bim1, stronger effect = lower value 0.995 | locus YER110C, stronger effect = lower value 0.99 | locus YER111C, strain swi4, stronger effect = lower value 1 | locus YER155C, strain BEM2 (second series), stronger effect = lower value 0.992 | locus YER155C, strain BEM2, stronger effect = lower value 0.993 | locus YER167W, strain BCK2, stronger effect = lower value 1.02 | locus YFR010W, strain ubp6, stronger effect = lower value 1.01 | locus YGL078C, strain dbp3, stronger effect = lower value 0.976 | locus YGL086W, strain mad1, stronger effect = lower value 1 | locus YGL167C, strain pmr1, stronger effect = lower value 1.02 | locus YGL173C, strain kem1, stronger effect = lower value 1.01 | locus YGL227W, strain vid30, stronger effect = lower value 1.01 | locus YGL240W, strain doc1, stronger effect = lower value 0.998 | locus YGL248W, strain PDE1, stronger effect = lower value 1.03 | locus YGL253W, strain hxk2, stronger effect = lower value 0.959 | locus YGR078C, strain PAC10, stronger effect = lower value 1.01 and 0.977 | locus YGR135W, strain pre9, stronger effect = lower value 0.969 | locus YGR229C, strain SMI1, stronger effect = lower value 0.983 | locus YGR252W, strain gcn5, stronger effect = lower value 0.849 | locus YHR013C, strain ard1, stronger effect = lower value 1.05 | locus YHR027C, strain rpn1, stronger effect = lower value 1.01 | locus YHR030C, strain SLT2, stronger effect = lower value 0.996 | locus YHR079C, strain IRE1 (second series), stronger effect = lower value 0.994 | locus YHR094C, strain hxt1, stronger effect = lower value 0.972 | locus YHR129C, strain ARP1, stronger effect = lower value 1 | locus YHR142W, strain chs7, stronger effect = lower value 1.01 | locus YHR200W, strain rpn10, stronger effect = lower value 0.991 | locus YIL066C, strain RNR3, stronger effect = lower value 1.01 | locus YIL073C, strain SPO22, stronger effect = lower value 0.99 | locus YIL125W, strain kgd1, stronger effect = lower value 0.972 | locus YIR030C, strain dcg1, stronger effect = lower value 0.976 | locus YJL092W, strain hpr5, stronger effect = lower value 1.02 | locus YJL095W, strain BCK1 (second series), stronger effect = lower value 1.02 | locus YJL095W, strain BCK1, stronger effect = lower value 0.987 | locus YJL115W, strain asf1, stronger effect = lower value 1.01 | locus YJL129C, strain trk1, stronger effect = lower value 1.01 | locus YJL134W, strain LCB3, stronger effect = lower value 1.01 | locus YJL154C, strain vps35, stronger effect = lower value 1.01 | locus YJL164C, strain tpk1, stronger effect = lower value 1.06 | locus YJL166W, strain qcr8, stronger effect = lower value 1.01 | locus YJL168C, strain set2, stronger effect = lower value 0.978
